According to PubChem BioAssay AID1345085 (National Center for Advancing Translational Sciences (NCATS), 2018):
Results filed as inconclusive are left out. Active and inactive are the calls of the source. Calls follow the shape of the dose curve; as a rule, active = well fitted cell-killing curve with a large enough effect; inconclusive = small, poorly fitted or top-dose-only effect, or effect the other way; inactive = no such curve, though single readings can be large or run the other way.
% is scaled to controls: 0 for no effect and ±100 for the full control effect; potency is read from the fitted curve at half-maximal effect.
Also: nearly all actives have a fitted effect of over 55% in size.

What follows are molecules tested on Tov-21-G (assay: Confirmatory qHTS for gynecologic anti-cancer compounds from libraries of approved drugs and bioactive compounds). Details: gynecologic cancer cell panel viability, ATPlite luminescence, 48 h; series mostly up to 57.7 µM; activity change, negative = viability loss: at the top concentration.
Outline: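 Cells (1,000/well) plated 16 h, then exposed 48 h at 37 °C to 11 concentrations (1:3) from 57.5 uM to 0.977 nM. Viability by ATPlite luminescence after 15 min; IC50 derived, with HEK 293T used for selectivity index.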
For `O=C(O)Cc1ccccc1`, the “activity change, negative = viability loss” value was 25.4% (inactive). `CCN1CCN(C(=O)Cc2ccc(Nc3ncc(F)c(Nc4ccc(C(=O)Nc5ccccc5Cl)cc4)n3)cc2)CC1` was tested, and the “activity change, negative = viability loss” value was -3.78% (inactive). With `CCNC(=O)C[C@@H]1N=C(c2ccc(Cl)cc2)c2cc(OC)ccc2-n2c(C)nnc21` the Potency was 0.685 µM (active). With `Cc1sc2c(c1C)C(c1ccc(Cl)cc1)=NC(CC(=O)OC(C)(C)C)c1nnc(C)n1-2` (stereo unspecified) the Potency was 1.22 µM (active). `CCOc1ccccc1-n1c(C(C)N2CCN(C(=O)COc3ccc(Cl)cc3)CC2)nc2ccccc2c1=O` (stereo unspecified) was tested, and the Potency was 1.72 µM (active). With `C/C=C(/C)C(=O)O[C@H]1C(C)=C2[C@H]([C@@H]1OC(=O)CCCCCCC)[C@@](C)(OC(C)=O)C[C@H](OC(=O)CCC)[C@@]1(O)[C@H]2OC(=O)[C@@]1(C)O` the Potency was 13.7 µM (active).
